Data from PMC11062922 (Nature Chemical Biology, 2023).
Where two headings read alike, the source gives them in different places.

What was measured:
AP1G1 = system: AP1G1; parameters: species or system human, MV4-11 + K-562 + COLO205 + SK-N-BE2 + OVCAR-8; details: read-out: apparent Kd; compound concentrations:100 nM and 1000 nM (sheet 'Samples'); n = 1
AKT3 = system: AKT3; parameters: species or system human, MV4-11 + K-562 + COLO205 + SK-N-BE2 + OVCAR-8; details: read-out: apparent Kd; compound concentrations:100 nM and 1000 nM (sheet 'Samples'); n = 1
AURKB = system: AURKB; parameters: species or system human, MV4-11 + K-562 + COLO205 + SK-N-BE2 + OVCAR-8; details: read-out: apparent Kd; compound concentrations:100 nM and 1000 nM (sheet 'Samples'); n = 1
BMP2K = system: BMP2K; parameters: species or system human, MV4-11 + K-562 + COLO205 + SK-N-BE2 + OVCAR-8; details: read-out: apparent Kd; compound concentrations:100 nM and 1000 nM (sheet 'Samples'); n = 1
CSNK2A1;CSNK2A3 = system: CSNK2A1;CSNK2A3; parameters: species or system human, MV4-11 + K-562 + COLO205 + SK-N-BE2 + OVCAR-8; details: read-out: apparent Kd; compound concentrations:100 nM and 1000 nM (sheet 'Samples'); n = 1
CSNK2A2 = system: CSNK2A2; parameters: species or system human, MV4-11 + K-562 + COLO205 + SK-N-BE2 + OVCAR-8; details: read-out: apparent Kd; compound concentrations:100 nM and 1000 nM (sheet 'Samples'); n = 1
JAK1 = system: JAK1; parameters: species or system human, MV4-11 + K-562 + COLO205 + SK-N-BE2 + OVCAR-8; details: read-out: apparent Kd; compound concentrations:100 nM and 1000 nM (sheet 'Samples'); n = 1
Q6ZSR9 = Q6ZSR9 (human, UniProt Q6ZSR9); parameters: species or system MV4-11 + K-562 + COLO205 + SK-N-BE2 + OVCAR-8; details: read-out: apparent Kd; compound concentrations:100 nM and 1000 nM (sheet 'Samples'); n = 1
ATM = system: ATM; parameters: species or system human, MV4-11 + K-562 + COLO205 + SK-N-BE2 + OVCAR-8; details: read-out: apparent Kd, n = 1
CDC42BPG = system: CDC42BPG; parameters: species or system human, MV4-11 + K-562 + COLO205 + SK-N-BE2 + OVCAR-8; details: read-out: apparent Kd; compound concentrations: 100 nM and 1000 nM (sheet 'Samples'), CATDS: 9.9527078318265502E-2; n = 1
DCTPP1 = system: DCTPP1; parameters: species or system human, MV4-11 + K-562 + COLO205 + SK-N-BE2 + OVCAR-8; details: read-out: apparent Kd; compound concentrations: 100 nM and 1000 nM (sheet 'Samples'), CATDS: 8.8490675480642905E-2; n = 1
DDR2 = system: DDR2; parameters: species or system human, MV4-11 + K-562 + COLO205 + SK-N-BE2 + OVCAR-8; details: read-out: apparent Kd; compound concentrations: 100 nM and 1000 nM (sheet 'Samples'), CATDS: 8.0656162840652496E-2; n = 1
FLT3 = system: FLT3; parameters: species or system human, MV4-11 + K-562 + COLO205 + SK-N-BE2 + OVCAR-8; details: read-out: apparent Kd; compound concentrations: 100 nM and 1000 nM (sheet 'Samples'), CATDS: 8.7421379442902306E-2; n = 1
IRAK4 = system: IRAK4; parameters: species or system human, MV4-11 + K-562 + COLO205 + SK-N-BE2 + OVCAR-8; details: read-out: apparent Kd; compound concentrations: 100 nM and 1000 nM (sheet 'Samples'), CATDS: 7.99000406569913E-2; n = 1
MYLK3 = system: MYLK3; parameters: species or system human, MV4-11 + K-562 + COLO205 + SK-N-BE2 + OVCAR-8; details: read-out: apparent Kd; compound concentrations: 100 nM and 1000 nM (sheet 'Samples'), CATDS: 0.35041871443296002; n = 1
PIM2 = system: PIM2; parameters: species or system human, MV4-11 + K-562 + COLO205 + SK-N-BE2 + OVCAR-8; details: read-out: apparent Kd; compound concentrations: 100 nM and 1000 nM (sheet 'Samples'), CATDS: 8.1354023438197698E-2; n = 1
PRKAG1 = system: PRKAG1; parameters: species or system human, MV4-11 + K-562 + COLO205 + SK-N-BE2 + OVCAR-8; details: read-out: apparent Kd; compound concentrations: 100 nM and 1000 nM (sheet 'Samples'), CATDS: 8.6524001120503097E-2; n = 1
TNIK = system: TNIK; parameters: species or system human, MV4-11 + K-562 + COLO205 + SK-N-BE2 + OVCAR-8; details: read-out: apparent Kd; compound concentrations: 100 nM and 1000 nM (sheet 'Samples'), CATDS: 9.2286016750468006E-2; n = 1
CDC42 = system: CDC42; parameters: species or system human, MV4-11 + K-562 + COLO205 + SK-N-BE2 + OVCAR-8; details: read-out: apparent Kd; compound concentrations: 100 nM and 1000 nM (sheet 'Samples'), CATDS: 0.120707875604042; n = 1
MTOR = system: MTOR; parameters: species or system human, MV4-11 + K-562 + COLO205 + SK-N-BE2 + OVCAR-8; details: read-out: apparent Kd; compound concentrations: 100 nM and 1000 nM (sheet 'Samples'), CATDS: 0.13183909981737599; n = 1
PIK3CA = system: PIK3CA; parameters: species or system human, MV4-11 + K-562 + COLO205 + SK-N-BE2 + OVCAR-8; details: read-out: apparent Kd, compound concentrations: 100 nM and 1000 nM (sheet 'Samples'), n = 1
PIK3CD = system: PIK3CD; parameters: species or system human, MV4-11 + K-562 + COLO205 + SK-N-BE2 + OVCAR-8; details: read-out: apparent Kd; compound concentrations: 100 nM and 1000 nM (sheet 'Samples'), CATDS: 0.39108548114929897; n = 1
PKN3 = system: PKN3; parameters: species or system human, MV4-11 + K-562 + COLO205 + SK-N-BE2 + OVCAR-8; details: read-out: apparent Kd; compound concentrations: 100 nM and 1000 nM (sheet 'Samples'), CATDS: 0.11684999356733999; n = 1
GSK3A = system: GSK3A; parameters: species or system human, MV4-11 + K-562 + COLO205 + SK-N-BE2 + OVCAR-8; details: read-out: apparent Kd; compound concentrations: 100 nM and 1000 nM (sheet 'Samples'), CATDS: 0.20080889855539999; n = 1
GSK3B = system: GSK3B; parameters: species or system human, MV4-11 + K-562 + COLO205 + SK-N-BE2 + OVCAR-8; details: read-out: apparent Kd; compound concentrations: 100 nM and 1000 nM (sheet 'Samples'), CATDS: 0.19196654372997399; n = 1

Sequence of Q6ZSR9 (Q6ZSR9 whole entry, looked up): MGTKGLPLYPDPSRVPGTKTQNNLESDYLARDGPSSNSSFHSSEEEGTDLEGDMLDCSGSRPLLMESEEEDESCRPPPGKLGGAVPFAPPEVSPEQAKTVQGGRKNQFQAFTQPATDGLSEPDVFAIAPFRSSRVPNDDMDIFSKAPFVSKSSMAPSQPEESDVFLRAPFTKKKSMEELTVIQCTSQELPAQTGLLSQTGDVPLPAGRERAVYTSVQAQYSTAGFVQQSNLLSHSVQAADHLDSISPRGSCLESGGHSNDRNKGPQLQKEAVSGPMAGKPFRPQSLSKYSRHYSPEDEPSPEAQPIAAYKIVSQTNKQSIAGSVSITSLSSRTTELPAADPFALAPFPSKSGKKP

COc1cccc(OC)c1C(=O)Nc1cccc(-c2nn3ccccc3c2-c2ccnc(Nc3cccc(F)c3)n2)c1 [GSK361065A]
potency estimated from few doses (AP1G1): 0.895 µM

NC(=O)Nc1sc(-c2ccc(F)cc2)cc1C(N)=O [GW789449X]
potency estimated from few doses (AKT3): 1.83 µM
potency estimated from few doses (AURKB): 1.31 µM
potency estimated from few doses (BMP2K): 1.26 µM
potency estimated from few doses (CSNK2A1;CSNK2A3): 1.73 µM
potency estimated from few doses (CSNK2A2): 1.13 µM
potency estimated from few doses (JAK1): 0.711 µM
potency estimated from few doses (Q6ZSR9): 1.37 µM

NS(=O)(=O)c1cccc(N/C=C2\C(=O)Nc3ccccc32)c1 [GW275616X]
potency estimated from few doses (ATM; compound concentrations: 100 nM and 1000 nM (sheet 'Samples'), CATDS: 0.21008347624398099): 0.294 µM
potency estimated from few doses (CDC42BPG): 1.2 µM
potency estimated from few doses (DCTPP1): 1.6 µM
potency estimated from few doses (DDR2): 2.06 µM
potency estimated from few doses (FLT3): 1.65 µM
potency estimated from few doses (IRAK4): 2.11 µM
potency estimated from few doses (MYLK3): 0.137 µM
potency estimated from few doses (PIM2): 2.01 µM
potency estimated from few doses (PRKAG1): 1.69 µM
potency estimated from few doses (TNIK): 1.44 µM

COC(=O)Nc1nc2ccc(Oc3ccc(NC(=O)Nc4cc(C(F)(F)F)ccc4F)cc3)cc2s1.Cl [GW693917A]
potency estimated from few doses (ATM; compound concentrations:100 nM and 1000 nM (sheet 'Samples')): 0.222 µM

Fc1ccc(-c2c(-c3ccncc3)nc3n2CCS3)cc1 [SKF-86055]
potency estimated from few doses (ATM; compound concentrations: 100 nM and 1000 nM (sheet 'Samples'), CATDS: 0.230066198267698): 0.174 µM
potency estimated from few doses (CDC42): 0.94 µM
potency estimated from few doses (MTOR): 0.688 µM
potency estimated from few doses (PIK3CA; CATDS: 0.214179011469951): 0.201 µM
potency estimated from few doses (PIK3CD): 0.0713 µM
potency estimated from few doses (PKN3): 1.07 µM

Cc1c(C2=C(c3cn(C)c4ccccc34)C(=O)NC2=O)c2ccccc2n1C [RO0317777-000]
potency estimated from few doses (ATM; compound concentrations: 100 nM and 1000 nM (sheet 'Samples'), CATDS: 0.73643038354307599): 0.0201 µM
potency estimated from few doses (GSK3A): 0.343 µM
potency estimated from few doses (GSK3B): 0.397 µM
potency estimated from few doses (PIK3CA; CATDS: 0.224567790498646): 0.247 µM
